From PubChem BioAssay (EPA / NIEHS)
Values joined by “and” are separate entries in the source; they are usually repeats but may differ in a detail not shown here. Identical values can stand only once. Active and inactive are the calls of the source. The calls were made as follows: active = hit-call score of the fitted dose curve at least 0.9, where 1 is the maximum; inactive = score below 0.9.

These molecules were tested on urokinase plasminogen activator (uPA), PLAU (gene 5328) (assay: BSK_BE3C_uPA: BioMAP Diversity Plus: BE3C Assay for urokinase plasminogen activator (uPA) Biomarker Activity (AID 2283038;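 as to outcome: uPA read one day after compound addition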)). Conditions: primary human bronchial epithelial cells; actives raise or lower the signal.
Protocol: BSK_BE3C is a cell-based, multiplexed-readout assay that uses bronchial epithelial cell, a human lung primary cell, with measurements taken at 24 hours after chemical dosing in a 96-well plate.BSK_BE3CA is an assay component measured in the BSK_BE3C assay. It measures uPA antibody related to regulation of gene expression using ELISA technology.Data from the assay component BSK_BE3CA was analyzed into 1 assay endpoint. This assay endpoint, BSK_BE3CA, was analyzed with bidirectional fitting relative to DMSO as the negative control and baseline of activity. Using a type of binding reporter, gain or loss-of-signal activity can be used to understand changes in the signaling as they relate to the gene PLAU. Furthermore, this assay endpoint can be referred to as a primary readout, because this assay has produced multiple assay endpoints where this one serves a signaling function. To generalize the intended target to other relatable targets, this assay endpoint is annotated to the protease intended target family, where the subfamily is serine protease.
The levels of cell surface (or secreted, indicated by the prefix "s") biomarker endpoints were measured by ELISA. Overt cytotoxicity to cells in confluent adherent cultures (all systems other than the BT system) was assessed by measuring total protein levels using sulforhodamine B (SRB) staining in parallel cultures at the time of biomarker measurements, indicated as SRB endpoints. For proliferation assays for adherent cell types, individual cell types are cultured at sub-confluence and relative cell numbers quantified by SRB staining at time points optimized for each system (48 h: 3C and CASM3C systems; 72 h: BT and HDF3CGF systems; 96 h: SAg system). SRB was performed by staining cells with 0.1% SRB after fixation with 10% TCA and reading wells at 560 nm.Viability and proliferation of PBMC (T cells) was quantified by Alamar Blue reduction for the SAg and BT systems. For PBMC viability (referred to as PBMC Cytotoxicity within the assay endpoint names), cells were plated (75,000/well in a 96-well plate) and then chemical samples added for 1 h before addition of activators, SEB and TSST-1 (20 ng/mL final concentration each). Cells were incubated for 90 h. Then, Alamar Blue (20 uL/well) (Invitrogen, Cat DAL1100) was added for 6 h, and the plates were read with a fluorescence microplate reader at 546/580 nm (excitation/emission). For PBMC proliferation, cells were plated and activated as above but incubated for only 16 h prior to addition of Alamar Blue. Plates were read after 6 h.
`O=C(O)C(F)(F)C(F)(F)C(F)(F)C(F)(F)F` was tested, and the outcome was “inactive”. In the case of `FC(F)(F)C(F)(F)C(F)(F)C(F)(F)C(F)(F)C(F)(F)C(F)(F)I`, the outcome is reported as “inactive”. With `O=C(O)C(F)(F)C(F)(F)OC(F)(F)F` the outcome was “inactive”. In the case of `OCC(F)(F)C(F)(F)C(F)(F)F`, the outcome is reported as “inactive”. In the case of `C=CC(F)(F)C(F)(F)C(F)(F)C(F)(F)C(F)(F)C(F)(F)C(F)(F)C(F)(F)C=C`, the outcome is reported as “inactive”. In the case of `O=C(O)C(F)(F)C(F)(F)F`, the outcome is reported as “inactive”. With `CCO[Si](CCC(F)(F)C(F)(F)C(F)(F)C(F)(F)C(F)(F)C(F)(F)F)(OCC)OCC` the outcome was “inactive”. With `FC(F)(I)C(F)(F)C(F)(F)C(F)(F)I` the outcome was “inactive”. `CS(C)(=O)=O` was tested, and the outcome was “inactive”. `C=CC(F)(F)C(F)(F)C(F)(F)C(F)(F)C(F)(F)C(F)(F)C(F)(F)C(F)(F)F` was tested, and the outcome was “inactive”. For `C=C(C)C(=O)OCC(F)(F)C(F)(F)C(F)(F)C(F)(F)C(F)(F)C(F)(F)C(F)(F)F`, the outcome was “inactive”. With `O=C(O)C(F)(F)C(F)(F)C(F)(F)F` the outcome was “inactive”. In the case of `CCc1c(Br)c(Br)c(Br)c(Br)c1Br`, the outcome is reported as “inactive”. `CCCCCCCOC(=O)c1ccccc1C(=O)OCCCCCCC` was tested, and the outcome was “inactive”. With `O=C(O)C(F)(F)C(F)(F)C(F)(F)C(F)(F)C(F)(F)C(F)(F)C(F)(F)C(F)(F)C(F)(F)C(F)F` the AC50 was 16.5 µM (active) and 10.6 µM (active). For `O=C(O)C(F)(F)C(F)(F)C(F)(F)C(F)(F)C(F)(F)C(F)(F)C(F)(F)C(F)(F)C(F)(F)C(F)(F)C(F)(F)C(F)(F)C(F)(F)F`, the outcome was “inactive”. In the case of `OCC(F)(F)C(F)(F)C(F)(F)C(F)F`, the outcome is reported as “inactive”. For `FC(F)(F)C(F)(F)C(F)(F)C(F)(F)C(F)(F)C(F)(F)C(F)(F)C(F)(F)CCS`, the outcome was “inactive”. In the case of `OCC(F)(F)C(F)(F)C(F)(F)C(F)(F)C(F)(F)C(F)(F)F`, the outcome is reported as “inactive”. For `O=C(O)C=C(C(F)(F)F)C(F)(F)F`, the outcome was “inactive”. In the case of `Cc1ccc(S(=O)(=O)OCC(F)(F)C(F)(F)C(F)(F)C(F)(F)C(F)(F)C(F)F)cc1`, the outcome is reported as “inactive”. With `Nc1ccc([N+](=O)[O-])cc1O` the outcome was “inactive”. For `FC(F)(F)C(F)(F)C(F)(F)C(F)(F)C(F)(F)C(F)(F)C(F)(F)C(F)(F)F`, the outcome was “inactive”. With `FC(F)(F)C(F)(F)C(F)(F)C(F)(F)CCI` the outcome was “inactive”. `O=C(Cl)C(F)(F)C(F)(F)C(F)(F)C(F)(F)C(F)(F)C(F)(F)C(F)(F)C(F)(F)F` was tested, and the AC50 was 51.7 µM (active) and 48.2 µM (active) and 47.1 µM (active). For `O=S(=O)(OCC(F)F)C(F)(F)F`, the outcome was “inactive”. With `CC(C)(C)C(=O)CC(=O)C(F)(F)C(F)(F)C(F)(F)F` the outcome was “inactive”. For `C#C[C@]1(O)CC[C@H]2[C@@H]3CCc4cc(OC)ccc4[C@H]3CC[C@@]21C`, the outcome was “inactive”. In the case of `Oc1ccc(Nc2ccccc2)cc1`, the outcome is reported as “inactive”. With `FC(F)(F)C(F)(F)C(F)(F)C(F)(F)C(F)(F)C(F)(F)C(F)(F)Br` the outcome was “inactive”. `NC(=O)C(F)(F)C(F)(F)C(F)(F)C(F)(F)F` was tested, and the outcome was “inactive”. For `FC(F)(F)C(F)(F)C(F)(F)CI`, the outcome was “inactive”. For `COC(=O)CCC(F)(F)C(F)(F)C(F)(F)C(F)(F)F`, the outcome was “inactive”. For `O=S(=O)(OCCOC(F)(F)F)C(F)(F)F`, the outcome was “inactive”. With `O=C(O)C(F)(OC(F)(F)C(F)(OC(F)(F)C(F)(F)C(F)(F)F)C(F)(F)F)C(F)(F)F` (stereo not given) the outcome was “inactive”. In the case of `CC(=O)Nc1ccc(N=Nc2cc(C)ccc2O)cc1`, the outcome is reported as “inactive”. For `O=C(O)C(F)(F)C(F)(F)C(F)(F)C(F)(F)C(F)(F)C(F)(F)C(F)(F)C(F)(F)Cl`, the AC50 was 45.7 µM (active) and 45.8 µM (active). In the case of `CCCCNc1ccccc1`, the outcome is reported as “inactive”. For `CCN(CC)c1ccc2c(C)cc(=O)oc2c1`, the outcome was “inactive”. For `O=C(CC(=O)C(F)(F)C(F)(F)F)C(F)(F)F`, the outcome was “inactive”.
